# Records with an inconclusive call do not appear. Activity calls are given as the source filed them. The call rests on the fitted dose curve; in most records, active means well fitted curve in either direction with a large enough effect (not every such curve was filed as active); inconclusive means small, poorly fitted or top-dose-only effect, or another doubt; inactive means flat fitted curve, though single readings scatter.
# Target: Mitogen-activated protein kinase 10 (Mus musculus) (UniProt Q61831)
# Assay: JNK3 AlphaScreen Assay (AID 530);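 further: kinase came from lysate of stimulated human HepG2 cells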
# Settings: JNK3 lysate, c-Jun phosphorylation; series mostly up to 25.6 µM; activity change, negative = inhibition: at the top concentration
# From the text: NIH Chemical Genomics Center [NCGC]
# NIH Molecular Libraries Screening Centers Network [MLSCN]
# The c-jun N-terminal kinase (JNK) family are serine/threonine protein kinases that phosphorylate c-jun, a component of the transcription factor […] (AP-1). JNK kinases are members of the mitogen-activated protein kinase family including the extracellular regulated kinases and p38 kinases. Three JNK genes (JNK 1, 2, and 3) have been identified in humans so far. JNK1 and JNK2 have a broad distribution and JNK3 is primarily found in neuronal tissues and cardiac myocytes.
# JNK3 has been under consideration as a target for the treatment of neurodegenerative disorders. […] JNK pathway is also involved in pathological process in a mouse model of Parkinson's disease (Xia et al., 2001).
# Given these potential tissue distributions and links to neuroprotection, JNK3 inhibitors should provide useful investigational tools to study the role of this kinase in several diseases including, arthritis, stroke, myocardial infarction, ischemic injury and Parkinson's disease.
# A homogeneous AlphaScreen is developed to measure the activity of JNK3. AlphaScreen is a two bead-based proximity-dependent chemical energy transfer luminescent assay platform. The phosphorylation of a biotinylated c-jun substrate by JNK3 can be detected with an antibody raised against phosphorylated c-jun. This process brings streptavidin donor beads and Protein-A acceptor beads to within a proximity range of <200 nm, and subsequently lead a chemical luminescent reaction upon exciting donor beads with 680 nm laser excitation light. Inhibition of JNK3 activity by small molecules and subsequent decrease in the antibody binding to biotinylated c-jun could attenuate or abolish this chemical luminescent reaction.
# Yang DD, Kuan CY, Whitmarsh AJ, Rincon M, Zheng TS, Davis RJ, Rakic P and Flavell RA (1997) Absence of excitotoxicity-induced apoptosis in the hippocampus of mice lacking the Jnk3 gene. Nature 389:865-870. [PMID: 9349820]
# Herdegen T, Claret FX, Kallunki T, Martin-Villalba A, Winter C, Hunter T, and Karin M (1998) Lasting N-terminal phosphorylation of c-Jun and activation of c-Jun N-terminal kinases after neuronal injury. J.Neurosci. 18:5124-5135. [PMID: 9651196]
# Xia XG, Harding T, Weller M, Bieneman A, Uney JB and Schulz JB (2001) Gene transfer of the JNK interacting protein-1 protects dopaminergic neurons in the MPTP model of Parkinson's disease. Proc.Natl.Acad.Sci.U.S.A. 98:10433-10438.
# NCGC Assay Protocol Summary:
# GST-cJun (1-79) (Stratagene, La Jolla CA, #205145) was biotnylated by PerkinElmer (PerkinElmer-BioSignalInc. Montreal, Canada) and was detectable by the streptavidin Donor beads. Anti-(phospho)cJun (Ser73) antibody was from UpState (Charlottesvilles, VA, #06-659). JNK3-containing lysates were generated from HepG2 cells and pre-activated by interleukin1-beta and tumor necrosis factor alpha. All reagents were stored at -20 C before using. Phosphorylated biotinylated-GST-cJun was recognized by Anti-(phospho)cJun (Ser73) antibody and this process brings acceptor and donor beads together. Therefore JNK3 phosphorylation of cJun can be measured by Alpha reading by EnVision (PerkinElmer, Boston, MA).
# The composition of kinase buffer was (in mM) 20 tris- HCl (pH 7.6) 10 MgCl2, 1 DTT, and 0.1 Na3VO4 and 0.01% Tween-20. Beads were diluted in detection buffer containing (in mM) 20 tris-HCl (pH 7.7), 20 NaCl and 80 EDTA and 0.3% BSA. The assay was performed at room temperature. All compounds were screened as titrations from 0.6 nM to 46 uM final concentration. The assay was performed in 1536-well format (white solid bottom and untreated) as follows:
# Sequence,Parameter,Value,Description
# 1,Reagent,3 uL,Biotin-GST-cJun, Anti-(phospho)cJun and pre-activated JNK3-containing lysates
# 2,Compound,23 nL,Final concentration was 0.6nM to 46uM
# 3,Time,15 minutes,Room Temperature
# 4,Reagent,1 uL,ATP final concentration 10uM
# 6,Reagent,0.5 uL,2ng/well bead mixture
# […]
# On the % scale 0 is the no-effect control and ±100 the full control effect.
Structure (SMILES),outcome,"activity change, negative = inhibition"
CN1C(C)(C)CCCC1(C)C,inactive,
Cc1cc(NC(=O)C2=C(O)c3ccccc3S(=O)(=O)N2C)no1,,-5.23% (inactive)
CCCCCCCC(=O)OCC(COC(=O)CCCCCCC)OC(=O)CCCCCCC,,19.7% [at 57.1 µM] (inactive)
Cc1c(NC(C)C)c(=O)n(-c2ccccc2)n1C,,-0.633% (inactive)
COc1ccc2cc(CCC(C)=O)ccc2c1,,21.5% (inactive)
CC(=O)N[C@@H](CC(C)C)C(=O)O,,-1.94% (inactive)
CC(C)(C)C(=O)OCOC(=O)[C@@H]1N2C(=O)[C@@H](NC(=O)[C@H](N)c3ccccc3)[C@H]2SC1(C)C,,-3.07% (inactive)
C[N+](C)(C)CC[N+]1(C)Cc2c(Cl)c(Cl)c(Cl)c(Cl)c2C1,,-5.57% [at 57.1 µM] (inactive)
Nc1ccc(S(=O)(=O)c2ccc(N)cc2)cc1,inactive,
CCCCC1(COC(=O)CCC(=O)O)C(=O)N(c2ccccc2)N(c2ccccc2)C1=O,,-2.67% (inactive)
NS(=O)(=O)c1ccc(C(=O)O)cc1,,3.88% [at 11.4 µM] (inactive)
CC(=O)OCC(COC(C)=O)OC(C)=O,,9.69% [at 57.1 µM] (inactive)
CC(=O)SC[C@@H](Cc1ccccc1)C(=O)NCC(=O)OCc1ccccc1,,10.4% (inactive)
O=C(Cn1ccnc1[N+](=O)[O-])NCCO,,3.98% (inactive)
O=C(O)CCCCC1CCSS1 (stereo not given),,28.8% [at 57.1 µM] (inactive)
O=C(O)c1ccccc1OP(=O)(O)O,,-0.129% (inactive)
CCOC(=O)[C@H](CCc1ccccc1)N[C@@H](C)C(=O)N1CCC[C@H]1C(=O)O,,-1.81% (inactive)
CC1CC(OC(=O)c2ccccc2O)CC(C)(C)C1 (stereo not given),,11.4% [at 57.1 µM] (inactive)
C[C@@H](N)C(=O)O,,5.71% [at 57.1 µM] (inactive)
CCS(=O)(=O)CCn1c([N+](=O)[O-])cnc1C,,1.71% (inactive)

Structure (SMILES),outcome,"activity change, negative = inhibition"
O=C1c2ccccc2S(=O)(=O)N1CCCCN1CCN(c2ncccn2)CC1,,3.63% [at 57.1 µM] (inactive)
CC(=O)Nc1ccccc1,,5.34% [at 57.1 µM] (inactive)
O=S1(=O)OC(c2ccc(O)cc2)(c2ccc(O)cc2)c2ccccc21,,2.82% [at 11.4 µM] (inactive)
CCN(CC)C(=O)c1cccc(C)c1,,23.2% [at 57.1 µM] (inactive)
NC(N)=NS(=O)(=O)c1ccc(N)cc1,,17.5% (inactive)
CCN(CC)CCOC(=O)C(c1ccccc1)c1ccccc1,,3.96% (inactive)
Cc1cc(C)nc(NS(=O)(=O)c2ccc(N)cc2)n1,inactive,
COc1ccc(O)cc1,,6.91% [at 57.1 µM] (inactive)
Cn1c(=O)c2c(ncn2CCO)n(C)c1=O,,-3.62% (inactive)
FC(F)(F)C(Cl)Br (stereo not given),,9.59% [at 57.1 µM] (inactive)
Cc1ncc(CO)c(CN)c1O,,-1.72% [at 11.4 µM] (inactive)
Cc1c(N(C)C)c(=O)n(-c2ccccc2)n1C,inactive,
O=C(O)c1ccccc1C(=O)Nc1ccc(S(=O)(=O)Nc2nccs2)cc1,,6.32% (inactive)
NC(=O)CC[C@@H](N)C(=O)O,,14.4% [at 57.1 µM] (inactive)
Cn1c([N+](=O)[O-])cnc1COC(N)=O,,-1.99% (inactive)
CC[N+](C)(CC)CCOC(=O)C1c2ccccc2Oc2ccccc21,,3.02% (inactive)
CC(=O)NS(=O)(=O)c1ccc(N)cc1,,0.0328% (inactive)
Cc1cccc(Nc2ccccc2C(=O)O)c1C,,-6.51% (inactive)
O=C(c1ccccc1)C(O)c1ccccc1 (stereo not given),,16.4% [at 57.1 µM] (inactive)
CC(=O)Nc1ccc(C(=O)O)cc1,,12% [at 57.1 µM] (inactive)

# Reference: PubChem BioAssay (NCATS)
